Reference: PubChem BioAssay (Tox21)
Values without a mark were called inactive. Results filed as inconclusive are left out. Where a call stands in place of a potency, no number is given. Activity calls are given as the source filed them. Unless noted, calls come from the whole dose curve; as a rule, active = well fitted curve in the direction sought with a large enough effect in the repeat runs; inconclusive = weak or mixed curves; inactive = no such curve, though single readings can be large; an effect the other way counts as inactive or inconclusive.

Key:
[1] = qHTS assay to identify small molecule antagonists of the estrogen related receptor signaling pathway with the pleiotropic PPARgamma coactivator (PGC) from Tox21 10K library - cell viability counter screen (AID 1224840; active = well fitted cell-killing curve with a large enough effect in the repeat runs, not every such curve was filed as active; note: nearly all actives have a fitted effect of over 40% in size)
In short: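 Following seeding of 2,000 PGC/ERR cells/well and 6 hours' incubation, test compounds were delivered in DMSO. The plates then sat 17.5 hours at 37 C before a fluorogenic live-cell protease reagent (CellTiter-Fluor) was read after 30 min.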

[2] = qHTS assay to identify small molecule agonists of the estrogen related receptor signaling pathway with the pleiotropic PPARgamma coactivator (PGC) from Tox21 10K library (AID 1224842); note: nearly all actives have a fitted effect of over 15% in size
In short: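 PGC/ERR reporter cell line, 2,000 cells per well, incubated 6 h at 37 C before 23 nL compound in DMSO was added. After 18 h at 37 C, One-Glo luminescence read following 30 min at room temperature.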

[3] = target: Thyrotropin receptor (Homo sapiens) (UniProt P16473); assay: qHTS assay to identify small molecule agonists of the thyroid stimulating hormone receptor (TSHR) signaling pathway (AID 1224843; calls by dose curve; note: nearly all actives have a fitted effect of over 45% in size)
Thyrotropin receptor (Homo sapiens), sequence (P16473 whole entry, looked up): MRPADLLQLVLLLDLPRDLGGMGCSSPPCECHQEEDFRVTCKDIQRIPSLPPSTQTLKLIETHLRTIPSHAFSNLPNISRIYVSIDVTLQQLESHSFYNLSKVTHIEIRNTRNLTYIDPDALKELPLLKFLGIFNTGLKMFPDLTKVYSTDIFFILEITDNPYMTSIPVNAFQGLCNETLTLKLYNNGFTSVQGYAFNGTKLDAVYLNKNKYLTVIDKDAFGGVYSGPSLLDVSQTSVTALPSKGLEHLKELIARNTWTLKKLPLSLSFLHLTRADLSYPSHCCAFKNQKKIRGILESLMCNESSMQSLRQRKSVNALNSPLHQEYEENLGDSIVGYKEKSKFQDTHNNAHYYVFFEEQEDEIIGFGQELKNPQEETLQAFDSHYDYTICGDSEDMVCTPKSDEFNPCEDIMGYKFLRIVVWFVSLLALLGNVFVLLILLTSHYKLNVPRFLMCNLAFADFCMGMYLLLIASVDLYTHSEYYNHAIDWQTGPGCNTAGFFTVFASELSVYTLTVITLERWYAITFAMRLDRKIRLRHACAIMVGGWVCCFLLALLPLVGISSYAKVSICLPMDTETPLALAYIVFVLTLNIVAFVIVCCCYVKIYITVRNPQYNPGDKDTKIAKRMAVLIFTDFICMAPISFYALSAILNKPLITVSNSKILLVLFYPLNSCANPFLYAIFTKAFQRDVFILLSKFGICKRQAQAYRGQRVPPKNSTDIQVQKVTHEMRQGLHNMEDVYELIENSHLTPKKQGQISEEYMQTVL
In short: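 Steps: seed 800 TSHR-HEK293 cells per well; add test compound and hold 30 min at ambient temperature; dispense cAMP-d2 then anti-cAMP cryptate; incubate 1 h at ambient; measure fluorescence intensity.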

[4] = qHTS assay to identify small molecule agonists of the hypoxia (HIF-1) signaling pathway - cell viability counter screen (AID 1224844; calls by dose curve; note: nearly all actives have a fitted effect of over 50% in size)
In short: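 Cells (HRE-bla ME-180, 2,000 per well) sat 5 hrs at 37C, got compound for 17 hrs, were read for CCF4-AM FRET, and were finally lysed with CellTiter-Glo for a 30 min room-temperature luminescence read.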

[5] = qHTS assay to identify small molecule agonists of H2AX (AID 1224845; active = well fitted activation curve with a large enough effect in the signal ratio in the repeat runs, not every such curve was filed as active; the % refers to the signal ratio)
In short: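 Wild-type CHO-K1 cells, plated overnight, exposed 3hr at 37C to 15 concentrations (0.76% DMSO final). Lysed, then HTRF anti-pH2AX (S139) cryptate and anti-H2AX-d2 antibodies, 24 hr room temperature; 665/620 nm emission read.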

[6] = qHTS assay to identify small molecule agonists of H2AX - cell viability counter screen (AID 1224847; calls by dose curve; note: top concentration of the series differs between compounds; nearly all actives have a fitted effect of over 30% in size)
In short: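 CHO-K1 wt, 1000 cells/well, o/n 37C; cpds 15 conc, 3 h 37C, 0.76% DMSO; CellTiter-Glo, 30 min RT, luminescence.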

[7] = qHTS assay to identify small molecule antagonists of the estrogen related receptor (ERR) signaling pathway from Tox21 library (AID 1224848); note: nearly all actives have a fitted effect of over 50% in size; note: potency is the fitted concentration of half-maximal effect
In short: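 Luminescent reporter read-out (ONE-Glo) from NTP's ERR cell line after 18 h treatment at 37 C with DMSO-dissolved Tox21 compounds; cells pre-plated 6 h beforehand at 2,000 per well.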

[8] = qHTS assay to identify small molecule agonists of the estrogen related receptor (ERR) signaling pathway from Tox21 library (AID 1224849; calls by dose curve; note: nearly all actives have a fitted effect of over 15% in size)
In short: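 Screening used an NTP-provided ERR luciferase cell line. Compounds in DMSO were added 6 h after seeding and left 18 h at 37 C before a 30 min ONE-Glo step and luminescence reading.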

[9] = qHTS RealTime-Glo MT Cell Viability Assay in HEK293 cells - 32 hour (AID 1224868); note: top concentration of the series differs between compounds; nearly all actives have a fitted effect of over 50% in size
In short: (§1)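 Assay medium contained NanoLuc luciferase plus cell-permeant prosubstrate, added with HEK293 cells at 600 cells/well. After 5 h at 37 C/5% CO2 compounds were added; plates stayed at 37 C for 40 h with serial luminescence reads.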

[10] = qHTS RealTime-Glo MT Cell Viability Assay in HepG2 cells - 40 hour (AID 1224870); note: nearly all actives have a fitted effect of over 50% in size
In short: (§2)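 HepG2 cells (600/well) mixed with RealTime-Glo MT reagent, settled 5 h at 37 C/5% CO2 before compound addition. Nonlytic NanoLuc luminescence from viable-cell prosubstrate reduction read repeatedly during 40 h treatment at 37 C.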

[11] = A CellTox Green Cytotoxicity Assay to monitor cytotoxicity in HEK293 cells - 40 hour (AID 1224871); note: nearly all actives have a fitted effect of over 45% in size
In short: (§3)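 Fluorescence intensity, read at 0, 8, 16, 24, 32 and 40 h of compound treatment, reflected dye binding to DNA of dead HEK293 cells; compounds (23 nL, DMSO) were added 5 h after plating cells with reagent.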

[12] = qHTS RealTime-Glo MT Cell Viability Assay in HEK293 cells - 16 hour (AID 1224872)
In short: as §1

[13] = qHTS RealTime-Glo MT Cell Viability Assay in HepG2 cells - 8 hour (AID 1224873); note: nearly all actives have a fitted effect of over 55% in size
In short: as §2

[14] = qHTS RealTime-Glo MT Cell Viability Assay in HEK293 cells - 40 hour (AID 1224874); details: RealTime-Glo luminescence; max response: stronger effect = lower value; note: nearly all actives have a fitted effect of over 50% in size
In short: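 Viable HEK293 cells reduce a cell-permeant prosubstrate; the product diffuses out and is consumed by NanoLuc in the medium to give light. Compounds went in after a 5 h incubation and plates were read over the treatment course.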

[15] = A CellTox Green Cytotoxicity Assay to monitor cytotoxicity in HEK293 cells - 24 hour (AID 1224875); note: series mostly up to about 77 µM; nearly all actives have a fitted effect of over 45% in size
In short: as §3

[16] = qHTS assay to identify small molecule agonists of the hypoxia (HIF-1) signaling pathway (AID 1224846; active = well fitted activation curve with a large enough effect in the signal ratio in the repeat runs, not every such curve was filed as active; the % refers to the signal ratio)
In short: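 A low-serum medium (0.5% dialyzed FBS) holding 2,000 HRE-bla ME-180 cells per well is preincubated for 5 hrs, dosed with compounds by pintool, and kept a further 17 hrs at 37C, 5% CO2 before CCF4-AM FRET detection of beta-lactamase.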

[17] = qHTS RealTime-Glo MT Cell Viability Assay in HepG2 cells - 24 hour (AID 1224867); note: nearly all actives have a fitted effect of over 50% in size
In short: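 qHTS, HepG2, 600 cells/well, RealTime-Glo (NanoLuc + prosubstrate) added with cells; 5 h preincubation; DMSO compound addition; 37 C; luminescence at 0/8/16/24/32/40 h.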

[18] = A CellTox Green Cytotoxicity Assay to monitor cytotoxicity in HEK293 cells - 0 hour (AID 1224869); note: nearly all actives have a fitted effect of over 50% in size
In short: as §3

[19] = qHTS assay to identify small molecule antagonists of the estrogen related receptor signaling pathway with the pleiotropic PPARgamma coactivator (PGC) from Tox21 10K library (AID 1224841; call rule not given here)
In short: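 qHTS antagonist format: PGC/ERR cells, 2k/well, compound in DMSO by pin transfer after 6 h attachment, 18 h treatment at 37 C, One-Glo luminescence read at 30 min.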

Structure (SMILES) | outcome [1] | outcome [2] | outcome [3] | outcome [4] | outcome [5] | Potency [6] | Potency [7] | outcome [8] | Potency [9] | outcome [10] | Potency [11] | Potency [12] | outcome [13] | max response [14] [%] | Potency [15] | outcome [16] | outcome [17] | Potency [18] | Potency [19]
CCCCCCCCCCC | inactive | inactive | inactive | inactive | inactive | inactive | inactive | inactive | inactive | inactive | inactive | inactive | inactive | -0.764 | inactive |  |  |  | 
Cc1nc(C)nc(N2C[C@@H](C)N(c3ccnc([C@@H](C)O)n3)[C@@H](C)C2)n1 | inactive | inactive | inactive | inactive | inactive |  | 13.3 µM (active) | inactive | inactive | inactive | inactive | inactive | inactive | 9.39 | inactive | inactive | inactive | inactive | 
C1=CCC(c2ccccc2)CC1 (centres undefined) | inactive | inactive | inactive | inactive | inactive | inactive | inactive | inactive | inactive | inactive | inactive |  | inactive | 4.33 | inactive | inactive |  | inactive | 
COc1cccc2sc(N)nc12 | inactive | inactive | inactive | inactive | inactive | inactive | inactive | inactive | inactive | inactive | inactive | inactive | inactive | -6.71 | inactive | inactive | inactive | inactive | 
CN(C1CCCCC1)S(=O)(=O)c1ccccc1N | inactive | inactive | inactive | inactive | inactive | inactive | inactive | inactive |  | inactive | inactive |  | inactive |  | inactive | inactive | inactive | inactive | 
CCCOC(=O)CCCCC(=O)OCCC | inactive | inactive |  | inactive | inactive | inactive | inactive | inactive | inactive | inactive | inactive | inactive | inactive | -4.84 | inactive | inactive |  | inactive | 
O=CN1CCOCC1 | inactive | inactive |  | inactive | inactive | inactive | inactive | inactive |  | inactive | inactive | inactive |  | 10.7 | inactive | inactive | inactive | inactive | inactive
CC(=O)/C=C/c1ccco1 | inactive | inactive | inactive | inactive | inactive | inactive | inactive | inactive | inactive | inactive | inactive | inactive | inactive | 7.79 | inactive | inactive | inactive | inactive | 
CCCCOC(=O)C(C)OC(=O)CCC (centres undefined) | inactive | inactive | inactive | inactive | inactive |  | inactive | inactive | inactive | inactive | inactive | inactive |  | 13 | inactive | inactive | inactive | inactive | 
CC(Cl)COP(=O)(OCC(C)Cl)OCC(C)Cl (centres undefined) | inactive | inactive | inactive | inactive | inactive | inactive | inactive | inactive | inactive | inactive | inactive | inactive | inactive | -0.188 | inactive | inactive | inactive | inactive | 
O=c1[nH]c(=O)c2ccccc2o1 | inactive | inactive |  | inactive | inactive | inactive | inactive | inactive | inactive | inactive | inactive |  | inactive | 1.98 | inactive | inactive | inactive | inactive | inactive
CN[C@@H]1[C@@H](O)[C@@H](O[C@@H]2[C@H](O)[C@H](O[C@H]3OC(CN)=CC[C@H]3N)[C@@H](N)C[C@H]2N)OCC1(C)O (some centres undefined) | inactive | inactive | inactive | inactive | inactive | inactive | inactive | inactive |  | inactive | inactive | inactive | inactive | 1.03 | inactive |  | inactive | inactive | 
O=P(O)(O)OCC(O)CO (centres undefined) | inactive | inactive |  | inactive | inactive | inactive | inactive | inactive | inactive | inactive | inactive |  | inactive | -2.63 | inactive | inactive | inactive | inactive | 
